aSyn UTR act: Activators via SNCA 5'UTR binding, MLPCN; alpha-synuclein 5'UTR reporter, activators screen; activity score, % (tested at 7.5 µM), hits read low; hit rate 7.1% among 300,000; in the data active = activity score below about -60%
* hit, by the source's call. These entries were drawn from the full list.

SMILES	aSyn UTR act
O=C(NCC1CCCO1)c1cc(-c2ccc(F)cc2)no1 (stereo not drawn)	-264*
CCc1ccc(NC(=O)COc2ccc3c(c2)OCO3)cc1	-74*
Cc1ccc(SSc2cc(C)ccc2N)c(N)c1	-203*
CNC(=O)c1c(Cl)cnn1-c1ccc(C)cc1	-151*
CCN(CC)c1ccc2c(cc1=O)[C@@H](NC)CCc1cc(OC)c(OC)c(OC)c1-2	107
O=C(CCNS(=O)(=O)c1cccs1)N1CCCCCC1	-102*
CCCCCC(=O)Nc1nc2ccccc2[nH]1	-177*
COc1ccc(/C=C2\CCCC(C(=O)C(F)(F)F)=C2O)cc1	-67*
COc1ccc(-c2nsc3c(N4CCN(C(=O)c5ccco5)CC4)ncnc23)cc1	-64*
COc1ccc(C(=O)Nc2ccc(NC(=O)c3ccccc3OC)nc2)cc1	-96*
O=C(CCc1ccccc1)NNc1cc(N2CCCCC2)nc(N2CCCCC2)n1	82
O=c1c(Cl)c(N/N=C/c2ccc(Cl)cc2)cnn1-c1ccccc1	-85*
Cc1ccc(CN2C(=O)/C(=C\c3ccc(C(=O)NCc4cccnc4)cc3)Oc3ccccc32)cc1	101
O=c1c(-c2nc3ccccc3s2)cccn1Cc1ccccc1	-87*
CCOC(=O)COc1ccccc1C1Nc2ccccc2C(=O)N1c1cccc(Cl)c1 (stereo not drawn)	-107*
OCCN1CCN(CC/C=C2/c3ccccc3CSc3ccccc32)CC1	103
CCN1CCN(c2cc(C)c3cc(NC(=O)c4cccs4)ccc3n2)CC1	-109*
CCOc1ccc2nc(N=NC3=C(O)CC(C)(C)CC3=O)sc2c1	-98*
CCOc1ccc2nc(SCC(=O)N(C)C)[nH]c2c1	-92*
COc1cccc(C2CC(=O)Nc3cc4c(cc32)CCC4)c1 (stereo not drawn)	84
COc1cc(OC)cc(C(=O)Nc2nc3ccc(S(C)(=O)=O)cc3s2)c1	-149*
Nc1c(-c2ccccn2)cnn1-c1nc(-c2ccc(F)cc2)cs1	-79*
Cc1ccc(NC(=O)NCC2CC2(Cl)Cl)cc1 (stereo not drawn)	-165*
COc1ccc(C2Nc3ccccc3C(=O)N2c2ccc(C)cc2)cc1Cn1cc([N+](=O)[O-])cn1 (stereo not drawn)	-87*
Fc1cc(F)c2nc(N3CCCCC3)sc2c1	-98*
SMILES	aSyn UTR act
Cn1c(SCC(=O)c2ccc(F)cc2)nnc1-c1cnccn1	-63*
CCCS(=O)(=O)c1nc(S(=O)(=O)c2ccc(Cl)cc2)c(N2CCC(O)CC2)s1	-95*
CC(/C=N/NC(=O)c1nnn(-c2nonc2N)c1C(C)C)=C\c1ccco1	-62*
CCOC(=O)C1(Cc2cccc(OC)c2)CCCN(C(=O)c2ccc(OC)o2)C1 (stereo not drawn)	-126*
Cc1c(C(=O)Nc2nc3ccccc3[nH]2)oc2ccc(Br)cc12	-158*
Cc1nc2ccccn2c1C(=O)N=Nc1c(O)[nH]c2ccccc12	-103*
COc1ccc2oc3ccccc3c(=O)c2c1	-162*
O=C(Cc1ccccc1[N+](=O)[O-])N1CCc2ccccc2C1	-103*
CCc1cc2c(=O)c(-c3ccc4c(c3)OCCO4)coc2cc1OS(C)(=O)=O	-116*
CC1(C(=O)OCC(=O)Nc2ccc3ccccc3c2)CC1(Cl)Cl (stereo not drawn)	-78*
COC(=O)CC(=O)CSc1nc2c(cc1C#N)CCCCC2	-62*
Cc1cccc(OCCn2c(=O)oc3ccc(C)cc32)c1	-110*
CC(=O)Nc1ccc(-c2csc(Nc3ccccn3)n2)cc1	-161*
Cn1c(-c2ccc3ccccc3n2)nc2cnccc21	-74*
COc1cccc(N=Nc2c(C)[nH]n(-c3ccccc3)c2=O)c1	-145*
CN(C)CCN(C(=O)c1ccc2c(c1)CCCC2)c1nc2cc3c(cc2s1)OCCO3	-75*
Cn1c(CN2CCCCC2)nc2cc(NC(=O)c3ccc(Cl)cc3)ccc21	-66*
CCN1CCN(Cc2ccc(OCc3ccccc3)c(OC)c2)CC1	-90*
COc1ccc(-n2ncc3c(NCc4cccnc4)ncnc32)cc1	-149*
COc1ccc(NC(=O)c2cc3ccccc3oc2=O)c(OC)c1	-113*
S=C(Nc1cccc2ccccc12)NC1CCCCC1	-195*
CC(C)(C)NC(=O)C(=O)NNC(=O)c1cccc(F)c1	-89*
CC(=O)N(C)c1ccc(N=NC2C(=O)N(C(N)=S)N=C2C)cc1 (stereo not drawn)	-93*
O=C(Nc1ccc(N=Nc2ccccc2)cc1)c1ccccc1Cl	-170*
Brc1c(CSc2nc3ccccc3o2)nc2ncccn12	-118*
SMILES	aSyn UTR act
CCCCn1c(-c2ccccc2)cnc1SCC(=O)NCCc1ccc(OC)c(OC)c1	-136*
Cc1ccc(C(=O)CCc2ccc(N)cc2)cc1	-77*
COc1ccc2cc(C(=O)Nc3ccccc3)sc(=O)c2c1OC	-78*
CSc1ccccc1C(=O)Nc1ncc(C)s1	-63*
Cc1ccc(C=Nc2ccccc2C(N)=O)o1	-154*
COc1ccc(N/C=C2/Sc3ccccc3NC2=O)cc1	-148*
Cc1ccc(NC(=O)c2cc3ccccc3o2)nc1	-95*
COc1ccc2nc(NCc3ccccc3)[nH]c2c1	-80*
CSc1nc(N)nc(SCC(=O)OC(C)C)c1C#N	-82*
Cc1oc(C(C)(C)C)cc1C(=O)Nc1ccc(C(=O)O)cc1	-93*
Cc1ccc(-c2noc(CSc3nc(N)cc(N)n3)n2)cc1	-191*
O=C(CSc1nc(-c2ccccc2)cs1)NCCN1C(=O)CSC1=O	-71*

Assay outcomes (PubChem BioAssay)
